Rows were chosen to be rich in hits. Some 4.6% of all compounds tested hit in one or more screens of this group.
TRHR ag – qHTS for Small Molecule Agonists and Allosteric Enhancers of Human TRH Receptor: Primary Screen for Agonists. Thyrotropin-releasing hormone receptor (Homo sapiens), P34981. actives 0.18% (n = 360,000). activation, % at 2 µM. TRHR cells, calcium flux fluo-8, FDSS agonist mode
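Fluo-8-loaded TRHR cells; 10 s baseline, compound added, kinetic Ca2+ fluorescence read 1/s, agonist mode.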
D1 ag – Allosteric Agonists of the Human D1 Dopamine Receptor: qHTS; HEK293 T-REx D1 cells, calcium flux, agonist mode; D(1A) dopamine receptor (Homo sapiens), P21728; AID 504660, 2011; actives 1% (n = 360,000); activation, % at 2 µM
Target sequence (P21728 whole entry, looked up): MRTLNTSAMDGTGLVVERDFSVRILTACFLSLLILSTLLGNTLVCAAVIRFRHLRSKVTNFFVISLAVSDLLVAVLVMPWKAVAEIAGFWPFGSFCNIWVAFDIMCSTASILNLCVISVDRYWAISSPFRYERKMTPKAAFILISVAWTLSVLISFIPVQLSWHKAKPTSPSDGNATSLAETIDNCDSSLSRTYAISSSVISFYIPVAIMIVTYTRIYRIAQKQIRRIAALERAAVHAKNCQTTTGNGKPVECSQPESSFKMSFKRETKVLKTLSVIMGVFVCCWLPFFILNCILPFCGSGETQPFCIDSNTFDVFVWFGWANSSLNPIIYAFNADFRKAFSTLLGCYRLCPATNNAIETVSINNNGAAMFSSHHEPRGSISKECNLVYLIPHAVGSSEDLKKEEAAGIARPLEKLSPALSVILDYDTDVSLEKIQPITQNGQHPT
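Inducible HEK293 T-REx D1 cells, force-coupled to calcium signalling, were plated at 4000 cells/well with tetracycline and held overnight at 30 C. After no-wash calcium dye loading, compound-evoked calcium rise over 180 s flagged agonists.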
D1 potentiator – Potentiators of Human D1 Dopamine Receptor: qHTS | D(1A) dopamine receptor (Homo sapiens), P21728 | HEK293 TREx D1 cells, calcium flux, dopamine EC20 potentiation | potentiation, % at 10 µM | actives 0.036% (n = 360,000); in the data active = potentiation above about 30%
D1 antag – Antagonist of Human D 1 Dopamine Receptor: qHTS; D(1A) dopamine receptor (Homo sapiens), P21728; HEK293 TREx D1 cells, calcium flux, dopamine EC80; active compounds read low; activity change, negative = inhibition, % at 10 µM; actives 3.2% (n = 360,000); in the data active = activity change below about -30%
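Tetracycline-induced HEK293 Trex D1 cells, force-coupled to calcium, dye-loaded; compounds added and read 180 s, then EC80 dopamine added and calcium flux tracked kinetically another 180 s.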
TRHR enhancer – qHTS for Small Molecule Agonists and Allosteric Enhancers of Human TRH Receptor: Primary Screen for Enhancers; Thyrotropin-releasing hormone receptor (Homo sapiens), P34981; AID 493056, 2011; enhancement, % at 2 µM; actives 0.66% (n = 360,000); TRHR cells, fluo-8 calcium fluorescence, EC20 TRH enhancement; in the data active = enhancement above about 30%
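TRHR-expressing cells loaded with fluo-8 calcium dye were read kinetically (ex 480/em 530) during compound addition, then stimulated with an EC20 of TRH (10 nM final). Enhancement of the Gq-mediated intracellular calcium response was scored.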
Of the large screens only hits and unclear results are named; the others gave an inactive call. Rule as the data show it, unless noted: active = activation above about 30%; inactive = the rest.

Cc1cc2ccccn2c1C(C[N+](=O)[O-])c1ccc(N(C)C)cc1 (configuration not stated)	D1 ag 42.2
O=C(CSc1oc(-c2cccs2)nc1S(=O)(=O)c1ccccc1)Nc1ccc(F)cc1	none
Cc1ccc(CSCc2ccc(C(=O)NCCc3ccc(Cl)cc3)o2)cc1	D1 antag -41.4
CC(=O)N1N=C(c2cccc(NS(C)(=O)=O)c2)CC1c1cccs1 (configuration not stated)	none
N#Cc1c(-n2ncnc2-c2ccccc2Cl)sc2c1CCCCC2	D1 antag -34.6
Cc1ccc2cccc(OCCCOc3ccccc3F)c2n1	D1 antag -49
CC1N(C)c2cccc3cccc(c23)N1C	D1 antag -41
O=C1N/C(=C\c2ccc(O)cc2)C(=O)c2ccccc21	D1 ag 32.3
c1ccc2c(c1)ncn2CCN1CCCCC1	D1 antag -71
O=C(O)/C=C\C(=O)Nc1ccc(N2CCN(c3ccc(F)cc3)CC2)cc1	none
COc1ccc(-c2csc(N(CCCN(C)C)C(=O)c3ccccc3C)n2)cc1	D1 ag 33, D1 antag -54
Cc1nc(C(=O)O)nn1-c1ccc([N+](=O)[O-])cc1	none
Cc1ccc2cc3cc(C(=O)N4CCN(c5ccccc5)CC4)sc3nc2c1	none
O=C(/C=C/c1cn(CC(O)CN2CCOCC2)c2ccccc12)c1cccs1 (configuration not stated)	TRHR ag 32, D1 antag -81
CCn1c(C)c(C)c2cc(C(=O)NCc3ccc(F)cc3)ccc21	D1 ag 34
CCC1CCCCN1CC(C)(C)NS(=O)(=O)c1ccccc1 (configuration not stated)	D1 antag -44
O=C1CC(NCc2ccc3c(c2)OCO3)C(=O)N1CCc1ccccc1 (configuration not stated)	none
CCCCn1nc(-c2ccccc2)c2nc3ccccc3nc21	D1 ag 51
Cc1ccc(-c2nnn3c2nc(NCC(C)c2ccccc2)c2ccccc23)cc1 (configuration not stated)	none
N#C/C(=C\c1ccc(OCCN2CCOCC2)cc1)C(=O)Nc1ccccc1	D1 antag -30
Cc1ccc(C(=O)c2oc3ccccc3c2NC(=O)COc2ccc(C(C)(C)C)cc2)cc1	none
CCOC(=O)C1CCN(C(=O)Cc2c(C(=O)O)n(CC)c3ccccc23)CC1	D1 antag -86.7
Cc1nn(C)c(C(=O)NC(=S)Nc2ccccc2O)c1Cl	D1 antag -40.7
Cc1ccc(S(=O)(=O)NC(=NC(Cc2ccccc2)C(=O)O)c2ccccc2)cc1 (configuration not stated)	none
Cc1cccc(C2(c3cccc(C)c3)CC2C(=O)Nc2ccc([N+](=O)[O-])cc2O)c1 (configuration not stated)	D1 antag -33
O=C(CCc1ccccc1)NCC1(c2ccccc2)CCCC1	none
CCn1c(C(=O)NC(C)c2ccc3c(c2)OCCO3)cc2sccc21 (configuration not stated)	D1 antag -32
CC(C)CC(=O)NC(=S)Nc1ccc(NC(=O)c2ccco2)cc1	D1 antag -36
Cc1ccc(C(=O)Nc2ccc(C(=O)N/N=C/c3ccccn3)cc2)cc1	D1 antag -38
NC(=O)C1(c2ccccc2)CCCN1C(=O)c1ccc(Br)cc1 (configuration not stated)	none
O=C(CSc1nnc(-c2ccncc2)o1)Nc1ccccc1Cl	none
CC(c1ccccc1)N1C(=O)c2ccccc2C1(O)Cc1ccccc1 (configuration not stated)	D1 antag -74.3
Cc1ccc(SC(C)C(=O)Nc2ccc(S(=O)(=O)N3CCOCC3)cc2)cc1 (configuration not stated)	D1 ag 45.5
CCCn1ccc2c(OCC(=O)Nc3cc(C)ccc3C)cccc2c1=O	D1 ag 45.5 (no result: D1 antag)
CC(=O)Nc1ccc(NC(=O)c2ccc([N+](=O)[O-])cc2Cl)cc1	none
NC(=O)CC(NC(=O)Cc1ccc(Br)cc1)c1ccc(NCCN2CCCC2)c([N+](=O)[O-])c1 (configuration not stated)	none
CN(CC(=O)Nc1ccc(Cl)cc1)C(=O)c1ccc(S(=O)(=O)Nc2ccccc2)cc1	none
COCCNC(=O)c1cn(C)c2ccc(S(=O)(=O)N3CCCC3)cc2c1=O	D1 antag -31
Cc1ccc(OC(=O)c2cc(C)nn2C(C)(C)C)cc1	TRHR enhancer 36
O=C1c2ccccc2C(=O)N1CSc1nnnn1-c1ccccc1	none
COc1cc(/C=C2/SC(=S)N(CC(=O)NC(C)(C)C)C2=O)cc(OC)c1OC	none
CCOc1ccc(-n2c(C)nc3cc(C(=O)NCCCN4CCOCC4)ccc32)cc1	D1 antag -51.9
CC(OC(=O)c1oc2ccccc2c1COc1ccccc1)C(N)=O (configuration not stated)	none
COc1cc(NC(=O)c2ccccn2)cc(OC)c1OC	TRHR enhancer 30
COc1ccccc1C(CCNCc1ccccc1)c1ccc(OC(C)C)cc1 (configuration not stated)	none
O=C(O)/C=C1\NC(=O)c2ccccc21	none
O=c1[nH]cnc2c1c(-c1ccccc1)cn2-c1ccc(Br)cc1	D1 antag -45
CCOc1ccc(NC(=O)c2ccncc2)cc1	none
Cn1nc(C(=O)NCc2ccc(F)cc2)c2c1-c1ccccc1SC2	none
Cc1ccc(C(C)C)c(OCCSc2nc(-c3ccccc3F)nc3cc(=O)[nH]n23)c1	D1 ag 37.6
C[C@@]12CC(=O)NC1N(C(=O)c1cccc(C(F)(F)F)c1)C(c1ccccc1O)C2 (some centres not stated)	none (no result: D1 antag)
N#CNC(N)=Nc1cccc(Cl)c1	none
CCCCN(CC)CCCNC(=O)c1ccc2c(c1)N(Cc1ccc(C)cc1)C(=O)c1ccccc1S2	D1 ag 51.0, D1 antag -32.6
Cc1sc2nc(-c3cccnc3)[nH]c(=O)c2c1-c1ccccc1	D1 antag -49
COc1ccc(CC(=O)Nc2c3c(nn2C(C)(C)C)CS(=O)(=O)C3)cc1OC	none
COc1ccc(N2CCN(C(=O)CCc3c[nH]c4ccccc34)CC2)cc1	none
CCc1ccc(CNC(=O)c2cc3c(=O)oc4ccc(C)cc4c3s2)cc1	none
COc1ccc(NC(=O)CC2CCCC2)cc1OC	D1 antag -46
O=C(Cn1cc(SCc2ccc(Cl)cc2)c2ccccc21)N1CCCC1	none
O=C(COC(=O)Cc1ccc(Cl)cc1)NCCc1ccccc1	none (no result: D1 potentiator)
